# In publication PMC11006913:
# Numbering of substitutions follows the chain as printed.
# Tests used:
# Test in all cases: PBM; 200 nM protein, PBS
# Settings in all cases: dsDNA, one strand shown
# SHOX [1] = target: SHOX (Homo sapiens, UniProt O15266 103-189)
# HOXA4 [2] = target: HOXA4 (Homo sapiens, UniProt Q00056 201-287, W262R)
# HOXA4 [3] = target: HOXA4 (Homo sapiens, UniProt Q00056 201-287)
# HOXA4 [4] = target: HOXA4 (Homo sapiens, UniProt Q00056 201-287, W262F)
# CRX [5] = target: CRX (Homo sapiens, UniProt O43186 26-111)
# Chain of CRX (Homo sapiens, UniProt O43186 26-111) (O43186 26-111): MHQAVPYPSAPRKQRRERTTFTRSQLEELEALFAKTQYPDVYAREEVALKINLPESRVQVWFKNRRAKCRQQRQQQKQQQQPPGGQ
# CRX [6] = target: CRX (Homo sapiens, UniProt O43186 26-111, E42D)
# Chain of CRX (Homo sapiens, UniProt O43186 26-111, E42D) (O43186 26-111 E42D): as the sequence (O43186 26-111) above, with E17D counted along it
# PITX2 = PITX2 (Homo sapiens, UniProt Q99697 72-157)
# CRX [7] = target: CRX (Homo sapiens, UniProt O43186 26-111, R41L)
# Chain of CRX (Homo sapiens, UniProt O43186 26-111, R41L) (O43186 26-111 R41L): as the sequence (O43186 26-111) above, with R16L counted along it
# SIX6 [8] = target: T1, SIX6 (Homo sapiens, UniProt O95475 114-200, L167I)
# T1 sequence: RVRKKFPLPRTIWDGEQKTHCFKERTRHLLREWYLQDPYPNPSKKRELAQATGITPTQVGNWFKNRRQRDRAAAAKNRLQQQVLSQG
# SIX6 [9] = target: T2, SIX6 (Homo sapiens, UniProt O95475 114-200, L143V)
# T2 sequence: T1 sequence with L30V, I54L
# SIX6 [10] = target: T3, SIX6 (Homo sapiens, UniProt O95475 114-200, H141N)
# T3 sequence: T1 sequence with H28N, I54L
# SIX6 [11] = target: T4, SIX6 (Homo sapiens, UniProt O95475 114-200, T165P)
# T4 sequence: T1 sequence with T52P, I54L
# SIX6 [12] = target: T5, SIX6 (Homo sapiens, UniProt O95475 114-200, L167M)
# T5 sequence: T1 sequence with I54M
# SIX6 [13] = target: T6, SIX6 (Homo sapiens, UniProt O95475 114-200, L143M)
# T6 sequence: T1 sequence with L30M, I54L
# SIX6 [14] = target: T7, SIX6 (Homo sapiens, UniProt O95475 114-200, L143I)
# T7 sequence: T1 sequence with L30I, I54L
# SIX6 [15] = target: T8, SIX6 (Homo sapiens, UniProt O95475 114-200, T165G)
# T8 sequence: T1 sequence with T52G, I54L
# SIX6 [16] = target: T9, SIX6 (Homo sapiens, UniProt O95475 114-200, T139Q)
# T9 sequence: T1 sequence with T26Q, I54L
# SIX6 [17] = target: T10, SIX6 (Homo sapiens, UniProt O95475 114-200, T165A)
# T10 sequence: T1 sequence with T52A, I54L
# SHOX [18] = target: SHOX (Homo sapiens, UniProt O15266 103-189, R173C)
# Chain of SHOX (Homo sapiens, UniProt O15266 103-189, R173C) (O15266 103-189 R173C): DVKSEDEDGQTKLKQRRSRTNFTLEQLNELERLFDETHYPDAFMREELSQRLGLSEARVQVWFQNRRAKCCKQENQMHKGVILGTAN
# SIX6 [19] = target: T11, SIX6 (Homo sapiens, UniProt O95475 114-200, L167V)
# T11 sequence: T1 sequence with I54V
# SIX6 [20] = target: T12, SIX6 (Homo sapiens, UniProt O95475 114-200)
# T12 sequence: T1 sequence with I54L
# SIX6 [21] = target: T13, SIX6 (Homo sapiens, UniProt O95475 114-200, T165I)
# T13 sequence: T1 sequence with T52I, I54L
# Chain of SHOX (Homo sapiens, UniProt O15266 103-189) (O15266 103-189): as the sequence (O15266 103-189 R173C) above, with C71R counted along it
# Chain of HOXA4 (Homo sapiens, UniProt Q00056 201-287) (Q00056 201-287): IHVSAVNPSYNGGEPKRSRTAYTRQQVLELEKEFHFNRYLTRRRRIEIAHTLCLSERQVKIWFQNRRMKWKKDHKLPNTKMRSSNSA
# Chain of HOXA4 (Homo sapiens, UniProt Q00056 201-287, W262F) (Q00056 201-287 W262F): as the sequence (Q00056 201-287) above, with W62F counted along it
# Chain of HOXA4 (Homo sapiens, UniProt Q00056 201-287, W262R) (Q00056 201-287 W262R): as the sequence (Q00056 201-287) above, with W62R counted along it
sequence,measurement,setting,value
AATAACGC,binding signal,SHOX [1],"8.74 upbm affinity estimate (log intensity, higher = more binding, comparable within an allelic series)"
same,binding signal,HOXA4 [2],"10.2 upbm affinity estimate (log intensity, higher = more binding, comparable within an allelic series)"
same,binding signal,HOXA4 [3],"11.2 upbm affinity estimate (log intensity, higher = more binding, comparable within an allelic series)"
same,binding signal,HOXA4 [4],"10.4 upbm affinity estimate (log intensity, higher = more binding, comparable within an allelic series)"
CGGATTAG,binding signal,SHOX [1],"8.9 upbm affinity estimate (log intensity, higher = more binding, comparable within an allelic series)"
same,binding signal,CRX [5],"13.6 upbm affinity estimate (log intensity, higher = more binding, comparable within an allelic series)"
same,binding signal,CRX [6],"13.7 upbm affinity estimate (log intensity, higher = more binding, comparable within an allelic series)"
same,binding signal,PITX2,"13.2 upbm affinity estimate (log intensity, higher = more binding, comparable within an allelic series)"
same,binding signal,CRX [7],"13.4 upbm affinity estimate (log intensity, higher = more binding, comparable within an allelic series)"
GAACTAAA,binding signal,SHOX [1],"8.27 upbm affinity estimate (log intensity, higher = more binding, comparable within an allelic series)"
GGGCCGAA,binding signal,SHOX [1],"7.23 upbm affinity estimate (log intensity, higher = more binding, comparable within an allelic series)"
same,binding signal,SIX6 [8],"8.79 upbm affinity estimate (log intensity, higher = more binding, comparable within an allelic series)"
same,binding signal,SIX6 [9],"8.79 upbm affinity estimate (log intensity, higher = more binding, comparable within an allelic series)"
same,binding signal,SIX6 [10],"8.73 upbm affinity estimate (log intensity, higher = more binding, comparable within an allelic series)"
same,binding signal,SIX6 [11],"8.89 upbm affinity estimate (log intensity, higher = more binding, comparable within an allelic series)"
same,binding signal,SIX6 [12],"8.8 upbm affinity estimate (log intensity, higher = more binding, comparable within an allelic series)"
same,binding signal,SIX6 [13],"8.64 upbm affinity estimate (log intensity, higher = more binding, comparable within an allelic series)"
same,binding signal,SIX6 [14],"8.74 upbm affinity estimate (log intensity, higher = more binding, comparable within an allelic series)"
same,binding signal,SIX6 [15],"8.79 upbm affinity estimate (log intensity, higher = more binding, comparable within an allelic series)"
same,binding signal,SIX6 [16],"8.8 upbm affinity estimate (log intensity, higher = more binding, comparable within an allelic series)"
same,binding signal,SIX6 [17],"8.73 upbm affinity estimate (log intensity, higher = more binding, comparable within an allelic series)"
same,binding signal,SHOX [18],"7.18 upbm affinity estimate (log intensity, higher = more binding, comparable within an allelic series)"
same,binding signal,SIX6 [19],"8.77 upbm affinity estimate (log intensity, higher = more binding, comparable within an allelic series)"
same,binding signal,SIX6 [20],"8.68 upbm affinity estimate (log intensity, higher = more binding, comparable within an allelic series)"
same,binding signal,SIX6 [21],"8.82 upbm affinity estimate (log intensity, higher = more binding, comparable within an allelic series)"
CCGGCCAC,binding signal,SHOX [1],"7.3 upbm affinity estimate (log intensity, higher = more binding, comparable within an allelic series)"
same,binding signal,SIX6 [8],"8.84 upbm affinity estimate (log intensity, higher = more binding, comparable within an allelic series)"
same,binding signal,SIX6 [9],"8.77 upbm affinity estimate (log intensity, higher = more binding, comparable within an allelic series)"
same,binding signal,SIX6 [10],"8.85 upbm affinity estimate (log intensity, higher = more binding, comparable within an allelic series)"
same,binding signal,SIX6 [11],"8.87 upbm affinity estimate (log intensity, higher = more binding, comparable within an allelic series)"
same,binding signal,SIX6 [12],"8.86 upbm affinity estimate (log intensity, higher = more binding, comparable within an allelic series)"
same,binding signal,SIX6 [13],"8.73 upbm affinity estimate (log intensity, higher = more binding, comparable within an allelic series)"
same,binding signal,SIX6 [14],"8.81 upbm affinity estimate (log intensity, higher = more binding, comparable within an allelic series)"
same,binding signal,SIX6 [15],"8.89 upbm affinity estimate (log intensity, higher = more binding, comparable within an allelic series)"
same,binding signal,SIX6 [16],"8.81 upbm affinity estimate (log intensity, higher = more binding, comparable within an allelic series)"
same,binding signal,SIX6 [17],"8.81 upbm affinity estimate (log intensity, higher = more binding, comparable within an allelic series)"
same,binding signal,SHOX [18],"7.14 upbm affinity estimate (log intensity, higher = more binding, comparable within an allelic series)"
same,binding signal,SIX6 [19],"8.82 upbm affinity estimate (log intensity, higher = more binding, comparable within an allelic series)"
same,binding signal,SIX6 [20],"8.74 upbm affinity estimate (log intensity, higher = more binding, comparable within an allelic series)"
same,binding signal,SIX6 [21],"8.83 upbm affinity estimate (log intensity, higher = more binding, comparable within an allelic series)"
AAATTATC,binding signal,SHOX [1],"10.4 upbm affinity estimate (log intensity, higher = more binding, comparable within an allelic series)"
